A selection: hits, their analogues and other compounds. The true share with any hit is near 10%.
GPT2 inh – inhibitors of human GPT2 alanine aminotransferase; Q8TD30; Potency, µM (highest dose often 57.7 µM), inactives show at the highest dose activity change, negative = inhibition, usual class: inhibitors; 100,000 compounds, 0.25% hits; Recombinant GPT2, coupled pyruvate oxidase/HRP Amplex Red fluorescence; also: % is scaled to controls: 0 for no effect and ±100 for the full control effect; nearly all actives have a fitted effect of over 60% in size
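GPT2 10ng/uL, a-KG 250uM, L-Ala 2mM, HEPES pH7.5 + 0.0001% Tween; 30 min RT. Then Amplex mix (PO/HRP/ThPP), 30 min RT dark, fluorescence. AOA 50uM used as positive control.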
FLuc inh – Photinus pyralis luciferase inhibition; P08659; purified P. pyralis luciferase, luminescence, biochemical; Potency, µM (titrated, usually from 115 µM), most hits filed as inhibitors; 76,000 compounds, 2.5% hits; also: % is scaled to controls: 0 for no effect and ±100 for the full control effect; nearly all actives have a fitted effect of over 65% in size
Target sequence (P08659 whole entry, looked up): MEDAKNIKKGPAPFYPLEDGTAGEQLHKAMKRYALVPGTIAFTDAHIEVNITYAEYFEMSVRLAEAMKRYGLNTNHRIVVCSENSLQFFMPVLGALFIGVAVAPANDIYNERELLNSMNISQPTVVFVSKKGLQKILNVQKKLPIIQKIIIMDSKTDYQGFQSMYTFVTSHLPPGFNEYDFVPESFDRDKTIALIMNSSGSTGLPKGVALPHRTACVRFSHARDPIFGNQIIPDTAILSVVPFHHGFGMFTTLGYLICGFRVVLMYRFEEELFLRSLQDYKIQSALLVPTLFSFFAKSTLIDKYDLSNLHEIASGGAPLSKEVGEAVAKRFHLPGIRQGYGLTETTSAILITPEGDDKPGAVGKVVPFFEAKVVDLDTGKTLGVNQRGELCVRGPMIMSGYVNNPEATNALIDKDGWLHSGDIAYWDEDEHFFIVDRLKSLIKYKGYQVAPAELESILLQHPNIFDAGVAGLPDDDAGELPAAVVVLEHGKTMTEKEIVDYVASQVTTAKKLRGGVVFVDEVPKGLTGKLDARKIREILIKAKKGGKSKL
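Biochemical qHTS: compound (6-point titration) added to 10uM D-luciferin plus 10uM ATP in Tris acetate pH 7.5 buffer with Mg, Tween-20 and BSA, then purified enzyme at 10nM; light output imaged.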
NPR1 antag – antagonists of human natriuretic peptide receptor Npr1; 76,000 compounds, 1.6% hits; Potency, µM (doses to about 46.3 µM), inactives show top-dose activity change, negative = inhibition, most hits filed as inhibitors; AID 1347048; HEK293 hNpr1 GloSensor cGMP, ANP-stimulated luminescence; P16066; calls by dose curve; also: % is scaled to controls: 0 for no effect and ±100 for the full control effect; nearly all actives have a fitted effect of over 60% in size
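Compound pre-incubated 30 min at room temperature on GloSensor-loaded HEK293 cells stably carrying hNpr1 and the pGS-40F cGMP biosensor. Stimulation uses hNppA at 0.1 nM final; luminescence is taken at baseline and 20 min post-agonist.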
3T3 cytotox – NIH 3T3 cell cytotoxicity; NIH 3T3 viability, CellTiter-Glo ATP luminescence, 48-72 h; Potency, µM (highest dose often 96.7 µM), for the others: top-dose activity change, negative = cytotoxicity, actives largely listed as inhibitors; 94,000 compounds, 4.3% hits; AID 1345082; also: % is scaled to controls: 0 for no effect and ±100 for the full control effect; nearly all actives have a fitted effect of over 55% in size
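Cells were seeded at 400 per well, treated with pin-transferred compound, and kept 48 or 72 hr at 37 °C before CellTiter-Glo addition and luminescence imaging of cellular ATP.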
HEK293 tox – cytotoxic compounds in HEK 293 cells | HEK 293 viability, ATP luminescence (CellTiter-Glo), 48-72 h | Potency, µM (series often up to 115 µM), inactives show at the highest dose activity change, negative = cytotoxicity, most hits filed as inhibitors | 94,000 compounds, 6.6% hits; also: % is scaled to controls: 0 for no effect and ±100 for the full control effect; nearly all actives have a fitted effect of over 60% in size
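Cytotoxicity was scored by loss of ATP-coupled luminescence (CellTiter-Glo) in HEK 293 cells. Compound treatment ran 48 or 72 hr at 37 degree Celsius, 5% CO2, 95% humidity.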
Npr1 antag conf – hNpr1 antagonism, confirmation assay; AID 1347044; Potency, µM (doses to about 57.6 µM), without a hit: top-dose activity change, negative = inhibition, most hits filed as inhibitors; shares compounds with NPR1 antag; HEK293 hNpr1 cGMP GloSensor luminescence, ANP-stimulated; 1,400 compounds, 76% hits; calls by dose curve; also: nearly all actives have a fitted effect of over 70% in size
Npr2 selectivity – hNpr2 antagonism, selectivity versus Npr1; Potency, µM (highest dose often 57.6 µM), without a hit: at the highest dose activity change, negative = inhibition, most hits filed as inhibitors; 1,400 compounds, 67% hits; shares compounds with NPR1 antag; AID 1347046; HEK293 hNpr2 GloSensor cGMP luminescence, CNP-stimulated; calls by dose curve; also: nearly all actives have a fitted effect of over 70% in size
FLuc counter – inhibits firefly luciferase, false Npr1 antagonist flag; 1,400 compounds, 0.7% hits; purified FLuc enzyme, luminescence, Km substrate; shares compounds with NPR1 antag; Potency, µM (titrated, usually from 57.6 µM), without a hit: top-dose activity change, negative = inhibition, actives largely listed as inhibitors; AID 1347047; also: series mostly up to about 58 µM; 0% is about no effect
GloSensor cGMP – control cell line activity, Npr1 antagonist counter-screen; shares compounds with NPR1 antag; Potency, µM (series often up to 57.6 µM), inactives show at the top dose activity change, negative = inhibition, actives largely listed as inhibitors; 1,400 compounds, 69% hits; AID 1347051; HEK293 GloSensor cGMP, SNP-stimulated, luminescence; calls by dose curve; also: % is scaled to controls: 0 for no effect and ±100 for the full control effect; nearly all actives have a fitted effect of over 70% in size
* marks the source's active call; other numbers are inactive results; i = inactive; u = inconclusive; x = no result shown; ! = not active in a repeat; [ ] = remark or other dose. Unless noted, calls follow the shape of the dose curve; as a rule, active = well fitted curve in the direction sought with a large enough effect; inconclusive = small, poorly fitted or top-dose-only effect, or another doubt; inactive = no such curve, though single readings can be large; an effect the other way counts as inactive or inconclusive. Potency is read from the fitted curve at half-maximal effect.

SMILES	GPT2 inh	FLuc inh	NPR1 antag	3T3 cytotox	HEK293 tox	Npr1 antag conf	Npr2 selectivity	FLuc counter	GloSensor cGMP
O=C(NCc1cccc(F)c1)c1csc(N2CCN(c3ccc(Cl)cc3)CC2)n1	-17%	i	13µM*	-19%	u	24µM*	24µM*	0%	22µM*
CC[C@H]1CN(Cc2ccc(OC)cc2O)CC[C@H]1CC(=O)N1CCOCC1	3%[88.5 µM]	i	-1%[70.6 µM]	3%[174 µM]	-4%[172 µM]	x	x	x	x
Cc1ccc(S(=O)(=O)N2CCC(n3cnnc3-c3ccccc3)CC2)c(C)c1	i	i	-29%	u	u	u	u	6%	-21%
O=C(c1nc2sccn2c1-c1ccc(C(F)(F)F)cc1)N1CCCCC1	i	x	x	-30%	u	x	x	x	x
O=C(NCCCN1CCCC1)c1ccc(-c2ccc(N3CCCCC3)nc2)cc1	i	u	0%	u	u	x	x	x	x
COc1ccc(S(=O)(=O)NC[C@H]2COCc3nc4cc(C)ccc4n32)cc1	i	i	16µM*	u	u	31µM*	31µM*	3%[86.2 µM]	22µM*
CCn1ccc(C(=O)N2C[C@@H](COc3ccccc3)[C@H](C(N)=O)C2)n1	-29%	i	6%	-5%	-13%	x	x	x	x
CC(C)NC(=O)N1CC(C(=O)N(C)C)C2(CCOCC2)C1 (centres undefined)	i	i	-2%	-6%	-12%	x	x	x	x
O=C(NCC1CCOCC1)c1n[nH]c2ccccc12	4%	u	0%	i	4%	x	x	x	x
Cc1cn2nc(C(=O)NCc3ccc(C(F)(F)F)cc3)cc2c(N2CCSCC2)n1	i	i	0%	u	-22%	x	x	x	x
CC1CCCN(C(=O)c2cc3c(s2)CCN(C(=O)c2ccc(Cl)cc2)C3)C1 (centres undefined)	-15%	i	-25%	u	45µM*	27µM*	27µM*	1%	24µM*
COc1ccc(C(=O)NCCc2noc(-c3cccnc3)n2)cn1	i	i	0%	-9%	-17%	x	x	x	x
COCCN1CC(CO)C2(CCN(Cc3ccc(OC)cc3OC)CC2)C1 (centres undefined)	-2%	i	-1%	u	u	x	x	x	x
Cc1cc(C(=O)Nc2cccc(-c3nnc4n3CCCC4)c2)n[nH]1	i	i	u	-13%	-11%	u	u	-16%	u
CCc1noc(-c2cn(C3CCN(C(=O)c4ccc(OC)cc4C)CC3)nn2)n1	i	i	u	-15%	u	x	x	x	x
CC(=O)N1CCc2cc(S(=O)(=O)NCCCC(=O)N3CCC(CCOc4ccccc4)C3)ccc21 (centres undefined)	3%	i	5.6µM*	u	u	5.4µM*	6.1µM*	7%	4.8µM*
CCCS(=O)(=O)N[C@@H]1CN(Cc2cccnc2)C[C@H]1CN(C)C	i	i	-1%	-12%	-15%	x	x	x	x
Cc1ccc(-c2noc([C@@H]3C[C@H](NC(=O)CC(C)(C)C)CN3C)n2)cc1	1%[88.5 µM]	i	35µM*	u	89µM*	u	u	-25%[86.2 µM]	u
COc1ccc(CC(=O)N2CCC(Cc3nc(-c4ccccc4)no3)CC2)cc1	i	i	7.1µM*	11µM*	14µM*	9.7µM*	12µM*	0%	11µM*
CCc1ccc(C2CC(C(=O)NCc3ccc4c(c3)OCO4)CN(C(=O)c3ccc(F)cc3)C2)cc1 (centres undefined)	-13%	i	-15%	u	u	x	x	x	x
CC(=O)N[C@@H]1CN(Cc2ccc(F)c(Br)c2)C[C@H]1CO	i	i	2%	-19%	-13%	x	x	x	x
COc1ccc(C2Cn3nnc(-c4nc(C(C)(C)C)no4)c3CO2)cc1 (centres undefined)	u	i	u	u	u	22µM*	u	0%	-18%
Clc1ccc(CN2CCC3(CC2)CC(c2cccnc2)=NO3)cc1	-7%	x	x	-22%	u	27µM*	u	4%	24µM*
O=C(O)c1cccc(-c2cnc3ccccc3c2)c1	-5%[88.5 µM]	x	x	-14%[138 µM]	-12%[172 µM]	x	x	x	x
COc1ccc(C2=NOC3(CCN([S+](=O)([O-])c4cccc(C(F)(F)F)c4)C3)C2)cc1 (centres undefined)	-8%	i	16µM*	u	u	u	31µM*	4%	u
SMILES	GPT2 inh	FLuc inh	NPR1 antag	3T3 cytotox	HEK293 tox	Npr1 antag conf	Npr2 selectivity	FLuc counter	GloSensor cGMP
CC(C)CCN1CCC(N2CCN(S(=O)(=O)c3ccc4c(c3)CCCC4)CC2)C1=O (centres undefined)	-19%	i	u	u	u	-30%	-24%	5%	-8%
O=C(c1cc(F)ccc1F)N1CCN(c2cc(-c3ccc(Cl)cc3)[nH]n2)CC1	i	i	u	28µM*	35µM*	27µM*	24µM*	1%	31µM*
CC(C)c1noc(-c2cn(C3CCCN(C(=O)c4cccc5[nH]ccc45)C3)nn2)n1 (centres undefined)	i	i	13µM*	u	u	27µM*	u	-18%	22µM*
COCCn1nnnc1C1CC2(CCOCC2)C(=O)N1Cc1cccc(C)c1 (centres undefined)	i	i	2%	i	-12%	x	x	x	x
COc1ccccc1C(=O)NCCNC(=O)c1cccc(-c2cc(F)ccc2OC)c1	-1%	x	x	u	u	x	x	x	x
c1ccc(CCCN[C@H]2CO[C@H]3[C@@H]2OC[C@@H]3n2cc(-c3ccccc3)nn2)cc1	-2%[88.5 µM]	i	10µM*	u	u	16µM*	20µM*	0%[86.2 µM]	16µM*
COCCN1Cc2ccc(NCC(C)C)nc2C(C)(C(=O)Nc2ccncc2)C1 (centres undefined)	-4%[88.5 µM]	i	0%[70.6 µM]	u	u	x	x	x	x
CCc1ccc(NC(=O)c2cc3n(n2)CC(c2ccc(Cl)cc2)OC3)cc1 (centres undefined)	i	i	11µM*	u	u	22µM*	u	-19%	u
